Rango dissoc inh: inhibition of RanGTP-driven Rango-importin beta dissociation. Potency, µM (top dose mostly 46.1 µM), for the others: at the top dose activity change, negative = inhibition. hit rate 0.071% among 340,000. Biochemical FRET Rango-importin beta, RanGTP-induced dissociation. O95149+P62826; calls by dose curve; further: % of control where 0% means no effect; nearly all actives have a fitted effect of over 45% in size
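Recombinant Rango FRET biosensor (EYFP–snurportin 1 IBB–cerulean CFP10) at 0.1 uM premixed with 0.25 uM importin beta in PBS, 1 mM DTT, 0.02% Tween-20, 0.1% BSA. Compound added 5 min; RanGTP-RCC1 (0.6 uM Ran, 2 mM GTP, 0.2 uM RCC1) then triggers release, read at 45 min.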
TDP43 rescue: inhibitors of TDP-43 toxicity in yeast | TDP-43 expressing yeast growth rescue, BacTiter-Glo, 24 h | Potency, µM (highest dose often 46.1 µM), without a hit: at the highest dose growth rescue (activation), usual class: activators | hit rate 1.8% among 410,000; further: % of control where 0% means no effect; nearly all actives have a fitted effect of over 50% in size
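Readout is BacTiter-Glo luminescence of cell growth, so inhibitors register as activators. TDP-43-expressing yeast at OD600=0.02 in galactose medium, after raffinose pregrowth to mid-log, were incubated with compound for 24 hr at 30 deg C.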
Abeta yeast res: compounds reversing amyloid beta toxicity in yeast; yeast expressing A-beta42, growth rescue, OD600, 48 h; response scale: 0% DMSO, 100% iron-clioquinol control; Potency, µM (titrated, usually from 46.1 µM), hits mostly activators; hit rate 0.063% among 410,000; AID 1347071; further: nearly all actives have a fitted effect of over 55% in size
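Yeast growth medium received pinned compounds, then yeast cells expressing toxic A-beta were added; plates incubated at 30 C for 48 hr. Growth read as absorbance at 600 nm, normalized to DMSO and equimolar FeCl3 plus clioquinol controls.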
ASM inhibitor: inhibitors of human secretory acid sphingomyelinase; placental ASM, HMU-PC fluorogenic substrate, 60 min; Potency, µM (titrated, usually from 57.5 µM), without a hit: top-dose activity change, negative = inhibition, most hits filed as inhibitors; hit rate 0.006% among 340,000; AID 504937
Target sequence (P17405 47-631 limits assumed): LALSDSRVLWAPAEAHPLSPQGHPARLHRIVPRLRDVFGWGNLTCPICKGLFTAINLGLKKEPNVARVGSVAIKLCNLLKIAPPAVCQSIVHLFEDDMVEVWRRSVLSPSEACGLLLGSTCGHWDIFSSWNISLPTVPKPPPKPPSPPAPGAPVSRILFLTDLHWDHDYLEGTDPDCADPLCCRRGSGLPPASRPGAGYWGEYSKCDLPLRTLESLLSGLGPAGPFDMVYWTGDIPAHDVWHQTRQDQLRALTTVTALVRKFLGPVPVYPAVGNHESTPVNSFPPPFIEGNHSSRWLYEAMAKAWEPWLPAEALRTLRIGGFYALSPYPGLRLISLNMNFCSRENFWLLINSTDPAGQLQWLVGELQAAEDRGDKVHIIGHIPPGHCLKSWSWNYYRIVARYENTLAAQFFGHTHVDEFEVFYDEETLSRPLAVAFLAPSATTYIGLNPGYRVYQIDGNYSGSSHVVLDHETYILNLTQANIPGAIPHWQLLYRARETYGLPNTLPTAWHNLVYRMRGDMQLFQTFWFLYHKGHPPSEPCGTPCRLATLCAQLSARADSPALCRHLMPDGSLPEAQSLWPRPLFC
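qHTS format. ASM enzyme prepared from human placenta hydrolyses the fluorogenic substrate HMU-PC0 (9 uM final) over 60 min at 37 °C after a 10 min compound preincubation.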
aSyn yeast inh: inhibitors of alpha-synuclein toxicity in yeast; hit rate 0.14% among 370,000; Potency, µM (doses to about 46.1 µM), for the others: at the top dose growth rescue (activation), actives largely listed as activators; Yeast expressing alpha-synuclein, growth rescue, BacTiter-Glo, 24 h; further: % of control where 0% means no effect; nearly all actives have a fitted effect of over 65% in size
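Galactose-induced alpha-syn yeast (OD600=0.02, raffinose-pregrown) + pinned cpd, 24 hr, 30 deg C; growth by BacTiter-Glo luminescence. Growth restoration scores as activation.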
Rango complex inh: inhibitors of Rango-importin beta complex formation; Rango CFP/YFP FRET sensor + importin beta, 45 min; hit rate 0.031% among 340,000; Q14974; Potency, µM (top dose mostly 92.2 µM), for inactives: at the highest dose inhibition of complex formation; calls by dose curve;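 further: 0% = DMSO wells and 100% = buffer wells lacking importin beta; nearly all actives have a fitted effect of over 15% in size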
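FRET biosensor Rango (snurportin 1 IBB between N-terminal EYFP and C-terminal Cerulean), 50 nM in PBS/1 mM DTT/0.02% Tween-20/0.1% BSA, preincubated 5 min RT with compound; 0.125 microM importin beta added, 45 min RT, CFP/YFP FRET ratio read.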
Starred values were filed as active, the others as inactive; i = inactive; ? = inconclusive; nt = not tested or not shown; ! = not confirmed by another sample; [ ] = remark or other dose. An excerpt weighted towards active compounds, which were near 2% of everything screened. Unless noted, the call rests on the fitted dose curve; in most records, active means well fitted curve in the direction sought with a large enough effect; inconclusive means small, poorly fitted or top-dose-only effect, or another doubt; inactive means no such curve, though single readings can be large; an effect the other way counts as inactive or inconclusive. Potency means the concentration at half of the fitted maximal effect.

SMILES	Rango dissoc inh	TDP43 rescue	Abeta yeast res	ASM inhibitor	aSyn yeast inh	Rango complex inh
O=C(c1cnn(-c2ccccc2)c1)c1cc(F)ccc1O	18%	10µM*	i	-2%	8%	3%
Oc1ccc2ccccc2c1SSc1c(O)ccc2ccccc12	nt	nt	nt	nt	-66%	nt
COc1cccc(C(=O)/C=C/c2ccc(OCC#N)c(OC)c2)c1	-7%	20µM*	i	13%	?	-2%
Cc1ccccc1NC(=O)Cn1nc(-c2ccccc2)nc(Cc2ccccc2)c1=O	nt	18%	i	nt	nt	nt
Nc1cccc2c1C(=O)N(Cc1cccc(Cl)c1)C2=O	?	20µM*	i	412%	?	?
CC(=O)c1c(C)[nH]c(C(=O)/C(C#N)=C/c2cccc(C)c2)c1C	-14%	8%	i	-1%	-8%	?
O=C(NCCc1csc(-c2ccc(Cl)cc2)n1)c1ccco1	3%	16µM*!	i	-2%	-14%	0%
Cc1ccc(N2CCN(C(=O)c3c(C)oc4ncnc(N5CCCCC5)c34)CC2)c(C)c1	nt	?	i	nt	nt	nt
C=CCN(c1ccccc1)S(=O)(=O)c1cccc(C(=O)Nc2ccncc2)c1	5%	-9%	i	-1%	-3%	2%
COC(=O)C(CCSC)NC(=O)C1CCN(c2ncnc3c2nc2n3CCCCC2)CC1 (stereo not given)	nt	18%	i	nt	nt	nt
COc1ccc(/C=c2\[nH]c(=O)/c(=C/c3ccc(OC)c(OC)c3)[nH]c2=O)cc1OC	nt	nt	nt	nt	0%	nt
CC(=O)c1ccc(NC(=O)CSc2nc(-c3ccccc3C)nc3c2c(=O)n(C)c(=O)n3C)cc1	nt	14%[9.22 µM]	i	nt	nt	nt
O=S(=O)(NNC(=S)Nc1ccc(S(=O)(=O)Nc2ncccn2)cc1)c1ccc(Br)cc1	8%	4µM*	i	-3%	?	1%
NC(=S)NN=C1c2ccccc2-c2ccccc21	9%	18µM*	i	-9%	10%	4%
Cc1nc(S(=O)(=O)NC2CCCCC2)c(C#N)c(C)c1Cl	0%	?	i	-1%	17%	0%
N#C/C=C1\n2c(nc3ccccc32)OC12CCCCC2	0%	16µM*	i	2%	-2%	-2%
COc1ccc(OC)c(/C=C2\Cc3ccccc3C2=O)c1	nt	nt	nt	nt	3%	nt
Cc1ccc(NC(=O)c2ccc(Cn3cc(Br)cn3)o2)cc1	-15%	16µM*	i	-1%	-10%	1%
c1csc(-c2nn3cnnc3c3ccccc23)c1	7%	22µM*	i	2%	-1%	3%
CCCCN1CCc2c([nH]c3ccccc23)C1=O	3%	22%	i	0%	8%	-1%
Cc1nc(-c2cccc(S(=O)(=O)N3CCC(C(=O)NCc4ccccc4)CC3)c2)no1	nt	-19%	i	nt	nt	nt
COc1ccccc1CC(=O)N1CCN(c2cccc(Cl)c2)CC1	11%	13µM*	i	2%	3%	1%
CCc1ccccc1NC(=O)CC(C)n1nc(C)cc1C (stereo not given)	nt	11%	i	nt	nt	nt
Cc1cc(F)ccc1NC(=O)CCS(=O)(=O)c1cc2c(cc1C)NC(=O)CO2	nt	7%	i	nt	?	nt
CC(C)C1C(=O)N(Cc2cn(CCC3OCCO3)nn2)CCS(=O)(=O)N1Cc1ccc(-c2ccccc2)cc1 (stereo not given)	nt	?	i	nt	0%	nt
SMILES	Rango dissoc inh	TDP43 rescue	Abeta yeast res	ASM inhibitor	aSyn yeast inh	Rango complex inh
CCOC(=O)N1CCC(NC(=O)c2cnn(-c3cccc(F)c3)c2-n2cccc2)CC1	nt	-1%	i	nt	nt	nt
c1ccc(-c2nc(-c3ccco3)n3ccccc23)cc1	?	25µM*	i	64%	-2%	?
Cc1ccc(S(=O)(=O)c2nc(S(C)(=O)=O)sc2NCc2ccccc2)cc1	nt	19%	i	nt	nt	nt
CC(C)(C)c1ccc(OCCNCc2ccccc2)cc1	3%	0%	i	-1%	-13%	0%
COc1ccccc1Cn1c(SCC(=O)C(C)(C)C)nc2ccccc2c1=O	nt	11%	i	nt	nt	nt
Nc1ccc(/C=C/c2cccc3cccnc23)cc1	nt	nt	nt	nt	5%	nt
O=C(CCn1c(=O)c2cccn2c2cccnc21)N1CCN(c2cccc(C(F)(F)F)c2)CC1	nt	25µM*	i	nt	nt	nt
Cc1c(C(=O)Nc2nc(-c3ccccn3)cs2)oc2ccccc12	?	6.3µM*	i	-13%	-29%	?
COc1ccccc1/C=C/c1ccnc2ccccc12	nt	nt	nt	nt	6%	nt
O=C1N(CCCl)c2ccc(Br)cc2C12OCCO2	7%	10µM*	i	-5%	3%	0%
Cc1n[nH]c(C)c1N=Nc1ccc(Br)cc1	10%	3.5µM*	i	-20%	-19%	0%
O=C(CSc1nccn1-c1cccc(Cl)c1)Nc1cccc2ccccc12	nt	16µM*	i	nt	nt	nt
Cc1c(NS(=O)(=O)c2ccc3c(c2)OCCO3)cccc1-c1nc2cccnc2s1	8%	35µM*	i	-3%	?	2%
Cn1cc(S(=O)(=O)N2CCOCC2)cc1C(=O)Nc1ccc(Cl)c(C(F)(F)F)c1	nt	19%	i	nt	nt	nt
Cc1ccc(OCC(=O)Nc2cccc(C(=O)OCc3cc(=O)n4nc(C)sc4n3)c2)cc1	nt	0%	i	nt	nt	nt
CCc1nc(-c2ccc(C)c(S(=O)(=O)N3CCN(c4ccc(C(C)=O)cc4)CC3)c2)no1	nt	15%	i	nt	nt	nt
COc1ccc(OC)c(C2=NS(=O)(=O)N(C)C(C(=O)Nc3ccc(F)cc3F)=C2)c1	0%	35µM*!	i	-8%	-2%	2%
O=C(Cn1ncc(Cl)c(Cl)c1=O)Nc1ccc2c(c1)OCO2	5%	13%	i	1%	-10%	-3%
CC(C)N(Cc1nc(-c2ccccc2)no1)C(=O)CN(C)S(=O)(=O)c1ccccc1	-8%	13µM*	i	-5%	13%	0%
O=C(O)/C=C/c1ccc([N+](=O)[O-])o1	17%	10µM*	i	-2%	9%	16%
CCc1ccc(OC(C)C(=O)N2CCC(c3nc4ccccc4s3)CC2)cc1 (stereo not given)	nt	16µM*	i	nt	nt	nt
CC(Sc1cnc2ccccc2n1)C(=O)O (stereo not given)	20%	-4%	i	1%	-2%	3%
CC(O)(c1ccc(F)c(F)c1)c1nc(-c2cnc3ccccc3c2)cs1 (stereo not given)	nt	?	i	nt	-24%	nt
O=C(O)c1ccccc1N1C(=O)c2cccc3cccc(c23)C1=O	-7%	-10%	i	2%	2%	-2%
FC(F)(F)c1nnc2c(Sc3ccccc3)nc3ccccc3n12	-14%	26%	i	-2%	-7%	0%

Screening results: PubChem, National Center for Advancing Translational Sciences (NCATS)
